Structures are written as SMILES. Compounds without any hit were thinned out: in the full panel of roughly 83,000, 20% have a hit.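 For each line, cells grew in 96-well plates with the test compound present at a single concentration for 48 hours.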 Unmarked numbers belong to inactive results. Calls of active or inactive are those of the source. How the source made its calls: active means growth percent below 10; inactive means the rest.

15 molecules from PubChem BioAssay (NCI) can be followed below.

Some test systems named below: DU-145 prostate; K-562 leukemia; MALME-3M melanoma; MDA-MB-231 breast; RXF 393 renal; SF-268 CNS; SF-539 CNS; UACC-257 melanoma; M14 melanoma; SF-295 CNS.
Holding throughout (assay): NCI-60 one-dose screen, 48 h (100 = growth as untreated, 0 = no growth, -100 = all killed)
What all share (settings): 10 µM unless noted

For the molecule `Nc1cc2c([nH]c[n+]2CC#CCCl)c(SCC#CCCl)n1`, the growth with DU-145 prostate is -5.81% (active); with K-562 leukemia, 5.47% (active); with MALME-3M melanoma, -46.4% (active); in the test with MDA-MB-231 breast, -50.2% (active); in the test with RXF 393 renal, -90.5% (active); with SF-268 CNS it was -9.39% (active). Besides, the values for the growth in the test with SF-539 CNS, with UACC-257 melanoma and with M14 melanoma were -75.3% (active), -59.5% (active) and -90.9% (active), respectively.

For `COc1ccc(-c2cnnn2-c2nonc2-n2cccc2)cc1OC`, the growth in the test on DU-145 prostate is 80.9%; in the test with K-562 leukemia, 3.29% (active); in the test on MALME-3M melanoma, 25.1%; with MDA-MB-231 breast, 65.7%; with RXF 393 renal, 75.6%; in the test on SF-268 CNS, 71.8%. The growth with UACC-257 melanoma is 79.6%; with M14 melanoma, 39.9%.

For `Cc1[nH]c2ccc(F)cc2c1CCNC(=O)C1CCN(C(=O)c2ccccc2)C1` (configuration not stated), the growth in the test on DU-145 prostate was 87.6% [25 µM]; in the test on K-562 leukemia, 91.9% [25 µM]; in the test on MALME-3M melanoma, 73.3% [25 µM]; in the test with MDA-MB-231 breast, 82% [25 µM]; with SF-268 CNS, 85.1% [25 µM]; in the test with SF-295 CNS it was 96.4% [25 µM]. The growth with SF-539 CNS was 83% [25 µM]; in the test with UACC-257 melanoma, 99.6% [25 µM]; in the test with M14 melanoma it was 98.8% [25 µM].

With `O=C(Nc1cccc(-n2cc(-c3ccncc3)c(-c3ccc(Cl)c(O)c3)n2)c1)Nc1ccc(Cl)c(Cl)c1`, the growth was 25.9% in the test on DU-145 prostate; 11.4% in the test on K-562 leukemia; 10.3% with MALME-3M melanoma; -0.72% (active) with MDA-MB-231 breast; 4.46% (active) in the test with RXF 393 renal; 29.1% in the test with SF-268 CNS. Besides, the growth was 37% in the test with SF-539 CNS, -17.3% (active) with UACC-257 melanoma and 17.2% in the test with M14 melanoma.

With `COc1cc(-c2nn(-c3cccc(NC(=O)Nc4cccc(C(F)(F)F)c4)c3)cc2-c2ccncc2)ccc1Cl`, the growth in the test on DU-145 prostate is 9.75% (active); in the test on K-562 leukemia, 1.6% (active); with MALME-3M melanoma, -32.1% (active); with MDA-MB-231 breast, -28.8% (active); in the test with RXF 393 renal, -69.8% (active); in the test on SF-268 CNS it was 2.35% (active). The growth was -34.2% (active) in the test with SF-539 CNS, -52.9% (active) in the test with UACC-257 melanoma and -61.5% (active) with M14 melanoma.

As for `COc1cc(NCCCCCN)c2ncccc2c1`, the growth in the test on DU-145 prostate is 119%; in the test with K-562 leukemia, 102%; in the test on MALME-3M melanoma, 99%; with RXF 393 renal, 129%; in the test on SF-268 CNS, 106%; in the test with SF-295 CNS it was 112%. The figures for the growth with UACC-257 melanoma and with M14 melanoma were 107% and 96.8%, respectively.

With `c1ccc(-c2nc(N3CCNCC3)c3nc(-c4ccccc4)oc3n2)cc1`, the growth with DU-145 prostate is -63.2% (active); in the test with K-562 leukemia, -10.7% (active); with MALME-3M melanoma it was 91.8%; in the test with MDA-MB-231 breast it was -81% (active); with SF-268 CNS, 36.1%; in the test on SF-295 CNS, 91.2%. Further, the growth in the test on SF-539 CNS was -40% (active); with UACC-257 melanoma, 105%; in the test with M14 melanoma, 99.7%.

As for `Cc1ccc(-c2nc(C(Cl)Cl)n3nc(-c4ccccc4)cc3n2)cc1`, the growth in the test on DU-145 prostate is -9.74% (active); in the test with K-562 leukemia, 21.2%; with MALME-3M melanoma, 74.7%; with MDA-MB-231 breast, 11.5%; in the test on SF-268 CNS, 8.85% (active); in the test on SF-295 CNS it was 66.2%. For the same molecule, the growth with SF-539 CNS was 29.8%; in the test on UACC-257 melanoma it was 94.1%; in the test on M14 melanoma it was 95.7%.

Regarding `N#Cc1c(Nc2ccccc2)nc2n(c1=O)-c1ccccc1Sc1ccccc1-2`, the growth in the test on DU-145 prostate was 90%; with K-562 leukemia, 57.6%; in the test with MDA-MB-231 breast, 63.7%; with RXF 393 renal, 82.2%; in the test on SF-268 CNS it was 85.3%; with SF-295 CNS, 84%. The growth with SF-539 CNS was 84.4%; with UACC-257 melanoma, 105%; in the test with M14 melanoma, 95.1%.

Turning to `COc1cc(-c2nn(-c3cccc(NC(=O)Nc4ccc(Cl)c(Cl)c4)c3)cc2-c2ccncc2)ccc1Cl`, the growth in the test on DU-145 prostate was 20%; with K-562 leukemia, 3.63% (active); in the test with MALME-3M melanoma, -19.9% (active); in the test on MDA-MB-231 breast, -40.1% (active); with RXF 393 renal, -22.8% (active); in the test with SF-268 CNS, 17.9%. For the same molecule, the figures for the growth in the test with SF-539 CNS, with UACC-257 melanoma and with M14 melanoma were 12.3%, -36.6% (active) and 0.293% (active), respectively.

For the molecule `COc1ccc(/C=C2\CN(Cc3cn(CCNc4ccnc5cc(Cl)ccc45)nn3)C/C(=C\c3ccc(OC)c(OC)c3)C2=O)cc1OC`, the growth with DU-145 prostate was 0.0798% (active); with K-562 leukemia it was 2.21% (active); with MALME-3M melanoma, -27.7% (active); with MDA-MB-231 breast, -0.28% (active); in the test with RXF 393 renal it was -52.1% (active); with SF-268 CNS, 9.6% (active). Moreover, the growth in the test with SF-539 CNS is -12.5% (active); in the test with UACC-257 melanoma, 5.32% (active); with M14 melanoma it was 3.7% (active).

`COc1cc(-c2ncn(/C=C\C(=O)OC(C)C)n2)cc(C(F)(F)F)c1`: the growth was 15.7% in the test with DU-145 prostate; 3.62% (active) in the test with K-562 leukemia; -1.62% (active) in the test with MALME-3M melanoma; -41.1% (active) in the test with RXF 393 renal; -1.06% (active) in the test with SF-268 CNS; 61.3% in the test with SF-295 CNS. Further, the figures for the growth in the test on SF-539 CNS and with UACC-257 melanoma were -36.8% (active) and 60.3%, respectively.

Turning to `COc1cc(-c2nn(-c3cccc(NC(=O)c4cccc(C(F)(F)F)c4)c3)cc2-c2ccncc2)ccc1Cl`, the growth was 2.16% (active) in the test with DU-145 prostate; 6.11% (active) in the test on K-562 leukemia; 10.1% in the test with MALME-3M melanoma; 4.67% (active) in the test with MDA-MB-231 breast; -42.8% (active) with RXF 393 renal; 30.5% with SF-268 CNS. The growth is -48.8% (active) in the test on SF-539 CNS, 34.5% with UACC-257 melanoma and 12.3% with M14 melanoma.

As for `O=C(Nc1cccc(-n2cc(-c3ccncc3)c(-c3ccc(Cl)c(O)c3)n2)c1)Nc1ccc(Cl)c(C(F)(F)F)c1`, the growth in the test on DU-145 prostate was -17% (active); in the test on K-562 leukemia, -20.8% (active); in the test with MALME-3M melanoma, -16.6% (active); in the test on MDA-MB-231 breast, -36.4% (active); in the test on RXF 393 renal it was -76% (active); in the test with SF-268 CNS, -34.5% (active). Also, the growth in the test on SF-539 CNS is -26.1% (active); with UACC-257 melanoma, -54% (active); in the test with M14 melanoma it was -25.5% (active).

In the case of `COc1ccc(N=Cc2c(O)ccc3c2oc2cc(Cl)c(O)c(Cl)c23)cc1`, the growth in the test on DU-145 prostate is 125%; in the test with K-562 leukemia, 81.1%; in the test on MALME-3M melanoma it was 106%; in the test on MDA-MB-231 breast, 107%; in the test with SF-268 CNS, 105%; in the test on SF-295 CNS it was 115%. For the same molecule, the growth was 96.7% in the test on SF-539 CNS, 76.5% in the test on UACC-257 melanoma and 94.9% with M14 melanoma.
